About 2,000 (36%) of roughly 5,500 compounds were called active. Another 18% or so got no clear call; they are omitted. Cut-off read from the data, not from the text of the source: active = normalized growth mostly below about 0.91 (no sharp cut-off); inconclusive = no clear call, values can overlap the other calls; inactive = mostly above about 0.92. Some of the results follow.
Test: chemical genetic growth profiling, strain panel (AID 1159580);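 note: tested at 20 µM; growth read once vehicle control cultures reached saturation at 30 °C; 1 = growth at the plate median or of vehicle wells; lower values mean less growth of the strain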
Details: S. cerevisiae deletion strains, growth OD

Measured: normalized growth

CCCCC[C@H](CC(=O)O)C(=O)O
inactive: locus YHR030C, strain SLT2, stronger effect = lower value 1.04 | locus YHR079C, strain IRE1, stronger effect = lower value 1.03 | locus YJL095W, strain BCK1, stronger effect = lower value 1.04 | locus YJR066W, strain TOR1, stronger effect = lower value 1.03 | locus YLR113W, strain HOG1, stronger effect = lower value 0.945 | locus YNL183C, strain NPR1, stronger effect = lower value 0.989 | locus YOR231W, strain MKK1, stronger effect = lower value 1.05 | locus YPL256C, strain CLN2, stronger effect = lower value 1.02

CCCCCC(O)CCCC(=O)O (configuration not stated)
inactive: locus YAL040C, strain CLN3, stronger effect = lower value 1.02 | locus YCL061C, strain MRC1 (second series), stronger effect = lower value 1.01 | locus YDR363W, strain ESC2, stronger effect = lower value 1.01 | locus YER002W, strain NOP16, stronger effect = lower value 1.03 | locus YJR075W, strain HOC1, stronger effect = lower value 1.02 | locus YNL175C, strain NOP13, stronger effect = lower value 1.02 | locus YNL197C, strain WHI3, stronger effect = lower value 1.05 | locus YNL224C, strain SQS1, stronger effect = lower value 0.991 | locus YOR083W, strain WHI5 (second series), stronger effect = lower value 1.06

Source: PubChem BioAssay AID1159580 (chemical genetic matrix, 2015)
